Experimental findings from publication PMC4336329 (PLoS ONE, 2015) are described below.

The campaign covered roughly 310,000 compounds. About 14,000 (4.5%) showed an effect of 50% or more. The effect is printed as a negative number. This is one part of a sample in which strong results are shown more often than they occur.
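Also: peak tail current of the secondary pulse compared with the same well before compound.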

In the assay the target is human ether-à-go-go-related gene (hERG) potassium channel (human, UniProt Q12809). Put plainly: primary screen, population patch clamp on CHO cells stably expressing hERG; higher = less effect of the substance.
human ether-à-go-go-related gene (hERG) potassium channel, sequence (Q12809 whole entry, looked up): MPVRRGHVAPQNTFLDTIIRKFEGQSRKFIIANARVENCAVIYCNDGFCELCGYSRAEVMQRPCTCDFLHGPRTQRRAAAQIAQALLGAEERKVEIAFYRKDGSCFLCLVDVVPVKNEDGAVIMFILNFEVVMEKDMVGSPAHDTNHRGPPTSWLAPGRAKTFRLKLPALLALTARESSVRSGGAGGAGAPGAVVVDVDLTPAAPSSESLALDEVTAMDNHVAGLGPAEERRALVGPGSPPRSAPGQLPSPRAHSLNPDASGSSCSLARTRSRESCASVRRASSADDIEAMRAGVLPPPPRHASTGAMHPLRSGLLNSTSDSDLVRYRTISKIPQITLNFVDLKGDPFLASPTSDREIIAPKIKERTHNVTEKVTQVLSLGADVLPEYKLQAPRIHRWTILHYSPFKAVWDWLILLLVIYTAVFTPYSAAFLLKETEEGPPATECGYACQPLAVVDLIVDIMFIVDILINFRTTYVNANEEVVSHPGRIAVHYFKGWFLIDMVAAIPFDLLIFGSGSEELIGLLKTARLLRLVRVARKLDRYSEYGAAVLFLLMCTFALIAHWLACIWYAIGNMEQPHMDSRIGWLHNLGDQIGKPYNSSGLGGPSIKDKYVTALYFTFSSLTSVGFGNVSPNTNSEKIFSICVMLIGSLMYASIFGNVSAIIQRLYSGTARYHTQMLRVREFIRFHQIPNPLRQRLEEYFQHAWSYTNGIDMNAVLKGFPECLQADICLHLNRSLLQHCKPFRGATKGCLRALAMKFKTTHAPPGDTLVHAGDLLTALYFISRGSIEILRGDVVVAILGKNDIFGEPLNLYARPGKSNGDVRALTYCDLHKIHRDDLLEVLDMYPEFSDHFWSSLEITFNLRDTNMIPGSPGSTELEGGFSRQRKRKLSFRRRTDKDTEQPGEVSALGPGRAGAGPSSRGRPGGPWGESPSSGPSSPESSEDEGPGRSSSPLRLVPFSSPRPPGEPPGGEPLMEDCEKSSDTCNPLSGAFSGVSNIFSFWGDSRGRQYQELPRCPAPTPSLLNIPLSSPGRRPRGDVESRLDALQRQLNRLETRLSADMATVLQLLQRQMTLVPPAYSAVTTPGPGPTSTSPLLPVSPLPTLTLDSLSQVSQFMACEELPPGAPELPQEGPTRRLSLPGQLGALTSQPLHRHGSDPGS
As for `COc1coc(C(O)CN)cc1=O` (centres unmarked), the “hERG current change (%, negative = inhibition) at 10uM” value is on record as 4.57%.

Regarding `Cn1c(Cc2ccccc2)nnc1SCC(=O)Nc1ccc2c(c1)OCO2`, the “hERG current change (%, negative = inhibition) at 10uM” value is 5.64%. The figure for `N=c1c2ccccc2nc2n1CCCCCCCCCCC2` is -62%; for `Cc1ccccc1-n1c(C)cc(/C=N/Nc2ccc([N+](=O)[O-])cn2)c1C` it is 17.4%; for `COc1ccccc1N1CCN(S(=O)(=O)c2ccccc2F)CC1` it is -23.3%.

Consider `CCOC(=O)c1sc(NC(=S)NC(=O)C2CCCC2)cc1C`, for which the “hERG current change (%, negative = inhibition) at 10uM” value is 7.72%. `COc1ccc(C(=O)N2CCN(c3ccc(C)cc3)CC2)cc1OC`: the “hERG current change (%, negative = inhibition) at 10uM” value came to -21.8%. Consider `C/C(=N/n1cnnc1)c1cccnc1`, for which the “hERG current change (%, negative = inhibition) at 10uM” value was -0.855%. Then `O=C1CN(C(=O)c2ccccc2)C(c2ccccc2)c2cc(F)ccc2N1` (centres unmarked), with -75.1%. The figure for `O=C(NC1CCCCCC1)C(=S)NCc1ccccc1` is 5.94%; for `CC(Oc1ccccc1)C(=O)N1CCN(c2ccc(N3CCOCC3)nn2)CC1` (centres unmarked) it is -3.79%. Regarding `CSc1nccc(-c2nn(-c3ccc(C)cc3)ccc2=O)n1`, the “hERG current change (%, negative = inhibition) at 10uM” value is listed as -15%.

For `Cn1c(OCc2cccnc2)nc2c1c(=O)n(Cc1ccc(Cl)cc1)c(=O)n2C`, the “hERG current change (%, negative = inhibition) at 10uM” value is reported as -51.1%.

In the case of `O=C(O)c1ccccc1C1Nc2ccccc2C(=O)N1CCCN1CCOCC1` (centres unmarked), the “hERG current change (%, negative = inhibition) at 10uM” value is given as 18.4%.

As for `COCc1cc(CN2CCCC(C(=O)Nc3cccc(-n4cnnn4)c3)C2)ccc1OC` (centres unmarked), the “hERG current change (%, negative = inhibition) at 10uM” value was -6.58%.

Turning to `CCN(CC)C(=O)CSc1ncnc2c1cnn2Cc1ccccc1`, the “hERG current change (%, negative = inhibition) at 10uM” value is listed as -19.9%. In the case of `CN(C)/C=N/c1ncc(C(=O)c2ccccc2)s1`, the “hERG current change (%, negative = inhibition) at 10uM” value is on record as 1.48%. For `OC(CNCCNc1ncccc1C(F)(F)F)Cn1ccc2ccccc21` (centres unmarked), the “hERG current change (%, negative = inhibition) at 10uM” value worked out at -45.3%. The figure for `COc1ccc(N2CCN(CCCNC(=O)CCC(=O)N3CCOc4ccc(Cl)cc43)CC2)cc1` is -70.4%; for `CCN1C2=NCCCN2c2ccccc21.Cl` it is 1.64%; for `O=C(/C=C/c1ccccc1[N+](=O)[O-])OCC(=O)N1CCCC1` it is 12%. Regarding `COc1ccc(NC(=O)CSc2nnc(-c3ccoc3C)n2CCc2ccccc2)cc1`, the “hERG current change (%, negative = inhibition) at 10uM” value is listed as -54.3%.

Turning to `COc1ccc(C2Nc3ccccc3C(=O)N2Cc2ccccc2)cc1Cn1nnc2ccccc21` (centres unmarked), the “hERG current change (%, negative = inhibition) at 10uM” value was -25.1%. Turning to `CCC(=O)Nc1ncc2c(n1)CC(c1ccco1)CC2=O` (centres unmarked), the “hERG current change (%, negative = inhibition) at 10uM” value is recorded as 7.92%.

Turning to `COc1cccc(N2C(=O)C3CCCN3C2c2ccc(F)cc2)c1` (centres unmarked), the “hERG current change (%, negative = inhibition) at 10uM” value was found to be 6.88%. As for `CCOc1cc(CNC2CCCC2)c(Cl)cc1OCC(=O)Nc1ccccc1`, the “hERG current change (%, negative = inhibition) at 10uM” value was -67.8%. For the molecule `CCOc1ccc(C(=O)C2CCN(C(=O)c3ccccc3C(=O)O)CC2)cc1`, the “hERG current change (%, negative = inhibition) at 10uM” value is recorded as -5.42%. `COc1cc(OC)cc(C(=O)NCCCCc2ccccc2)c1`: the “hERG current change (%, negative = inhibition) at 10uM” value is on record as -56%.

As to `O=C1CSc2ccccc2N1Cc1ccccc1F`, the “hERG current change (%, negative = inhibition) at 10uM” value was -55.8%.

For `O=C(N/N=C/c1ccccc1OCc1ccccc1)c1cccs1`, the “hERG current change (%, negative = inhibition) at 10uM” value was 5.13%. Regarding `COc1ccc(-c2csc(-c3cc4ccccc4oc3=N)n2)cc1`, the “hERG current change (%, negative = inhibition) at 10uM” value is -4.44%.

As to `CN(C)C(=S)NC1(C)CCS(=O)(=O)C1` (centres unmarked), the “hERG current change (%, negative = inhibition) at 10uM” value is recorded as 6.89%. As to `Cl.O=C(NCCCn1ccnc1)c1ccc(F)cc1`, the “hERG current change (%, negative = inhibition) at 10uM” value is reported as -2.81%.

For `CCN(CC)C(=O)C1CCCN(Cc2ccccc2)C1` (centres unmarked), the “hERG current change (%, negative = inhibition) at 10uM” value is listed as 9.57%. The figure for `Cc1cc(NCCCN(C)C)n2c(nc3ccccc32)c1C#N` is -1.49%; for `CCN(CC)S(=O)(=O)c1ccc(N2CCOCC2)c(NS(=O)(=O)c2ccc(C(C)C)cc2)c1` it is -6.87%; for `CCOc1ccc(NC(=S)NCCCc2ccccc2)cc1` it is -12.4%. On to `Cc1ccccc1C(=O)NC1CCN(Cc2nnnn2Cc2ccc(F)cc2)CC1`, for which the “hERG current change (%, negative = inhibition) at 10uM” value is on record as -40.9%. As for `O=C(c1ccc(F)cc1)N1CCCC(c2nc(-c3cccs3)no2)C1` (centres unmarked), the “hERG current change (%, negative = inhibition) at 10uM” value is on record as -18.5%. The figure for `CCc1nc2ccc(C(=O)N3CCN(c4ccccc4)CC3)cc2nc1CC` is -5.04%.

On to `C=CCn1c(=N)c(C#N)cc2c(=O)n3ccccc3nc21`, for which the “hERG current change (%, negative = inhibition) at 10uM” value was -35.3%. For the molecule `Nc1c(-c2ccccc2)cnn1-c1cccc(C(F)(F)F)c1`, the “hERG current change (%, negative = inhibition) at 10uM” value is recorded as 1.64%. On to `CC1CCN(Cc2nnc(-c3cccc(Br)c3)o2)CC1`, for which the “hERG current change (%, negative = inhibition) at 10uM” value was -0.585%.

Take `CCOc1ccc(NC(=O)CSc2nnc(C3CC3)n2C2CC2)cc1`: the “hERG current change (%, negative = inhibition) at 10uM” value was determined as -15.7%. `CCCc1c(C)nc(N2CCN(c3ccccc3OC)CC2)[nH]c1=O`: the “hERG current change (%, negative = inhibition) at 10uM” value is listed as 25.2%. The figure for `CS(=O)(=O)N1CCN(C(=O)c2cc3ccccc3oc2=O)CC1` is -0.0734%; for `CN1CCN(c2ccc(NC(=S)NC(=O)c3cccc4c(Cl)cccc34)cc2)CC1` it is 0.63%. Consider `CC1CCN(C(=O)CN(c2ccccc2)S(=O)(=O)N(C)C)CC1`, for which the “hERG current change (%, negative = inhibition) at 10uM” value is given as 14.2%. `CN(c1ccc(C(=O)NCc2ccc3c(c2)OCO3)cc1)S(=O)(=O)c1ccccc1`: the “hERG current change (%, negative = inhibition) at 10uM” value was found to be -4.02%. Turning to `S=C(NCc1ccco1)Nc1cccc(Cl)c1Cl`, the “hERG current change (%, negative = inhibition) at 10uM” value is -3.13%. With `COc1ccc(CCNc2c3ccccc3nc3ccccc23)cc1OC.Cl`, the “hERG current change (%, negative = inhibition) at 10uM” value is reported as -69.7%. For the molecule `CCCn1c(CCNC(=O)c2cccs2)nc2ccccc21`, the “hERG current change (%, negative = inhibition) at 10uM” value is -36.1%. Regarding `Cn1c(=O)c2c(ncn2CC(=O)Nc2ccccc2)n(C)c1=O`, the “hERG current change (%, negative = inhibition) at 10uM” value is reported as 13.9%. As to `COc1ccc(C2=NOC3(CC(=O)N(c4ccc(F)cc4)C3=O)C2)cc1` (centres unmarked), the “hERG current change (%, negative = inhibition) at 10uM” value is reported as 15.5%. As to `COc1ccc2[nH]c3c(c2c1)CCN1C(=O)N([C@@H](C)C(=O)NCc2ccccc2)C(=O)[C@]31C`, the “hERG current change (%, negative = inhibition) at 10uM” value is given as 2.42%. `O=C(Cc1ccccc1)N1CCN(c2ccc([N+](=O)[O-])cc2)CC1`: the “hERG current change (%, negative = inhibition) at 10uM” value was -55.2%. Regarding `COc1ccc(NC(=O)CSc2nnc(-c3ccccc3)n2Cc2ccco2)cc1OC`, the “hERG current change (%, negative = inhibition) at 10uM” value came to -34.6%. With `C/C=C(\C)CN1CCC(Oc2cc(C(=O)NC3CC3)ccc2OC)CC1`, the “hERG current change (%, negative = inhibition) at 10uM” value was -64.5%. Then `COc1cccc(O)c1CN1CCC(C(=O)Nc2ccc(Oc3cccnc3)cc2)CC1`, with -47.4%.
